# Experimental data published in PubChem BioAssay.
# Several values for one entry are separate records, joined by “and”; a condition that tells them apart may be missing. Equal entries are not always repeated. Activity calls are given as the source filed them. Unless noted, how the calls were made is not given here.
# Assays:
# [1] = P. berghei load reduction in hepatocytes – cell-based, HepG2, luciferase luminescence, HepG2 viability, primary screen (AID 624349; in the data active means parasite load remaining mostly below about 12%, no sharp cut-off; inactive means mostly above about 10%;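 further: 100% = mean of DMSO negative control wells on the same plate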); settings: P. berghei liver stage in HepG2, luciferase luminescence, concentration not given here; parasite load remaining: stronger effect = lower value; viability: measured here: HepG2 viability without parasites
# [2] = tested on: Aerobactin synthetase IucA (Klebsiella pneumoniae); experiment: inhibition of K. pneumoniae IucA enzyme – biochemical, Tocris library, absorbance (AID 1345561); settings: purified IucA enzyme assay, absorbance (OD) read-out; stronger effect = lower value;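 tested at 8 µM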;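 further: 100% = enzyme without compound and 0% = no enzyme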
# [3] = viability loss with induced miR-34 in A549 – imaging, A549 dox-inducible miR-34, nuclei and caspase counts, primary screen (AID 1347080;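 active means compounds whose cell count with miR-34 switched on is under 0.7 times the count with it off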); settings: A549 miR-34 inducible, Hoechst nuclei count, 48 h
# [4] = galactose survival enhancers in mitochondrial complex I cybrids – cell-based, galactose medium, ATP luminescence, primary screen (AID 1645843;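 active means z-score of at least 1.8 in each of two replicates, scored against plate mean and spread of sample wells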;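 further: positive z means more ATP and so rescue of galactose-driven cybrid death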); settings: complex I mutant cybrid cells, 72 h, stronger effect = higher value
# [5] = growth inhibition, single agent or in combination, cell-based, chromothripsis tumors, cisplatin or BGB combos (AID 1671449; in the data active means inhibition above about 80%;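 further: cells exposed for 96 hours; 0% = vehicle DMSO and 100% = killing by high DMSO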); settings: LFS_MB_P medulloblastoma cells
# [6] = growth inhibition, single agent and combos, cell-based, chromothripsis tumors, cisplatin or BGB combos (AID 1671450; in the data active means inhibition above about 80%;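 further: cells exposed to compound for four days; 0% = vehicle DMSO and 100% = cell killing by high DMSO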); settings: HDN33 neuroblastoma cells, stronger effect = higher value
# [7] = growth inhibition, single agents and combos, ICB984, cell-based, cisplatin or BGB combos, synergistic combos for chromothripsis tumors (AID 1671451); settings: ICB984 medulloblastoma cells, drug combinations, stronger effect = higher value;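 further: cells exposed for 96 hours before readout; 0% = vehicle DMSO and 100% = killing by high DMSO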
# [8] = growth inhibition, single agents and combos, HTB85, cell-based, BGB or cisplatin IC20 combos, synergistic combos for chromothripsis tumors (AID 1671453; in the data active means inhibition above about 80%;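 further: cells exposed for 96 hours before readout; 0% = vehicle DMSO and 100% = high DMSO killing control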); settings: HTB85 osteosarcoma cells, drug combinations, stronger effect = higher value
# [9] = stronger effect = lower value, cell number ratio, induced over uninduced
# [10] = measured here: relative caspase fold change +Dox/-Dox
# [11] = measured here: total cells with miR-34 induction, stronger effect = lower value
# [12] = measured here: total cells without miR-34 induction
# [13] = at 0.5 µM, stronger effect = higher value
# [14] = measured here: combination with BGB IC20, at 0.005 µM
# [15] = measured here: combination with BGB IC40, at 0.005 µM
# [16] = measured here: combination with BGB IC40, at 0.05 µM
# [17] = measured here: combination with cisplatin, at 0.5 µM, stronger effect = higher value
# [18] = measured here: combination with cisplatin, at 5 µM, stronger effect = higher value
# [19] = measured here: with BGB IC20 combination, at 0.5 µM
# [20] = measured here: with cisplatin IC20 combination, at 0.5 µM
# [21] = measured here: 5 uM single agent, at 5 µM
# [22] = measured here: with BGB IC20, at 0.5 µM
# [23] = measured here: with BGB IC20, at 5 µM
# [24] = measured here: with cisplatin IC20, at 0.5 µM
# [25] = measured here: with cisplatin IC20, at 5 µM
structure (smiles),measurement,setting,value
COc1cc2ncnc(Nc3ccc(Oc4ccccc4)cc3)c2cc1OC,parasite load remaining,[1],30.7% (inactive)
same,viability,[1],67.6%
same,remaining activity,[2],104% (inactive)
same,fold change,[3]; [9],0.963 (inactive)
same,fold change,[3]; [10],1.11
same,cell count,[3]; [11],8700
same,cell count,[3]; [12],9040
same,z-score,[4],0.48 (inactive)
O=C(CCCc1ccc(-c2ccccc2F)cc1)Nc1ccc(O)cc1,parasite load remaining,[1],21.2% (inactive)
same,viability,[1],102%
same,remaining activity,[2],95.9% (inactive)
same,fold change,[3]; [9],1.05 (inactive)
same,fold change,[3]; [10],1.19
same,cell count,[3]; [11],2340
same,cell count,[3]; [12],2220
same,z-score,[4],-0.66 (inactive)
O=c1nc2ccccc2c2n1CC(CN1CCN(c3ccccc3)CC1)N2 (configuration not stated),remaining activity,[2],100% (inactive)
same,fold change,[3]; [9],0.869 (inactive)
same,fold change,[3]; [10],0.649
same,cell count,[3]; [11],9300
same,cell count,[3]; [12],10700
same,z-score,[4],-0.605 (inactive)
Cc1nc2sccn2c(=O)c1CCN1CCC(=C(c2ccccc2)c2ccc(F)cc2)CC1,remaining activity,[2],120% (inactive)
same,fold change,[3]; [9],0.974 (inactive)
same,fold change,[3]; [10],1.11
same,cell count,[3]; [11],7180
same,cell count,[3]; [12],7370
same,z-score,[4],-0.655 (inactive)
COc1cc2c(cc1C(F)(F)F)N(C(=O)Nc1cc(F)cc(-c3cccnc3)c1)CC2,remaining activity,[2],97.1% (inactive)
same,fold change,[3]; [9],0.848 (inactive)
same,fold change,[3]; [10],0.948
same,cell count,[3]; [11],5790
same,cell count,[3]; [12],6820
same,z-score,[4],-0.61 (inactive)
C1CCC2(CC1)CCNCC2,remaining activity,[2],105% (inactive)
same,fold change,[3]; [9],0.955 (inactive)
same,fold change,[3]; [10],1.56
same,cell count,[3]; [11],9280
same,cell count,[3]; [12],9730
same,z-score,[4],0.34 (inactive)
COc1cc(C=O)c([N+](=O)[O-])cc1OC,remaining activity,[2],102% (inactive)
same,fold change,[3]; [9],0.928 (inactive)
same,fold change,[3]; [10],1.17
same,cell count,[3]; [11],8790
same,cell count,[3]; [12],9460
same,z-score,[4],-0.05 (inactive)
same,inhibition,[5]; [13],-16.6% (inactive)
same,inhibition,[5]; [14],9.48%
same,inhibition,[5]; [15],-5.33%
same,inhibition,[5]; [16],7.41%
same,inhibition,[5]; [17],-18.5%
same,inhibition,[5]; [18],3.4%
same,inhibition,"[6]; BGB combo, at 5 µM",-38.7%
same,inhibition,[6]; at 0.5 µM,-19.7% (inactive)
same,inhibition,"[6]; cisplatin combo, at 5 µM",-6.74%
same,inhibition,[6]; [19],-8.97%
same,inhibition,[6]; [20],-29.9%
same,inhibition,"[6]; single agent, at 5 µM",0.626%
same,inhibition,"[7]; BGB IC20 combo, at 0.005 µM",-9.07%
same,inhibition,"[7]; BGB IC40 combo, at 0.005 µM",-48.2%
same,inhibition,"[7]; BGB IC40 combo, at 0.05 µM",-39.8%
same,inhibition,[7]; at 0.5 µM,-35.2% (inactive)
same,inhibition,"[7]; cisplatin combo, at 0.05 µM",-45.3%
same,inhibition,"[7]; cisplatin combo, at 0.5 µM",-48.6%
same,inhibition,"[7]; cisplatin combo, at 5 µM",-19.2%
same,inhibition,[7]; [21],-4.36%
same,inhibition,[8]; at 0.5 µM,-19.8% (inactive)
same,inhibition,[8]; [22],-22.3%
same,inhibition,[8]; [23],-12.5%
same,inhibition,[8]; [24],-24.3%
same,inhibition,[8]; [25],-32.4%
same,inhibition,"[8]; single agent, at 5 µM",-9.78%
N#C/C(=C\c1ccc(O)c(O)c1)C(=O)NCCCc1ccccc1,remaining activity,[2],98.4% (inactive)
same,fold change,[3]; [9],0.871 (inactive)
same,fold change,[3]; [10],1.07
same,cell count,[3]; [11],7250
same,cell count,[3]; [12],8330
same,z-score,[4],-0.64 (inactive)
CC(C)C1C2CCC(C2)C1N (configuration not stated),remaining activity,[2],119% (inactive)
same,fold change,[3]; [9],0.973 (inactive)
same,fold change,[3]; [10],0.597
same,cell count,[3]; [11],9360
same,cell count,[3]; [12],9620
same,z-score,[4],-0.42 (inactive)
NS(=O)(=O)c1cccc2c1c([N+](=O)[O-])cc1nc(O)c(O)nc12,remaining activity,[2],120% (inactive)
same,fold change,[3]; [9],1.03 (inactive) and 0.923 (inactive)
same,fold change,[3]; [10],1.03 and 0.947
same,cell count,[3]; [11],11000 and 9080
same,cell count,[3]; [12],10700 and 9830
same,z-score,[4],0.68 (inactive) and 0.65 (inactive)
Cc1nc2c(O)cccc2c(=O)[nH]1,remaining activity,[2],117% (inactive)
same,fold change,[3]; [9],0.957 (inactive)
same,fold change,[3]; [10],0.648
same,cell count,[3]; [11],9130
same,cell count,[3]; [12],9530
same,z-score,[4],-0.215 (inactive)
O=c1cc(N2CCOCC2)oc2c1ccc1ccccc12,parasite load remaining,[1],36.5% (inactive)
same,viability,[1],108%
same,remaining activity,[2],119% (inactive)
same,fold change,[3]; [9],1.08 (inactive)
same,fold change,[3]; [10],1.44
same,cell count,[3]; [11],6910
same,cell count,[3]; [12],6380
same,z-score,[4],1.36 (inactive)
same,inhibition,[5]; [13],-16% (inactive)
same,inhibition,[5]; [14],-21.9%
same,inhibition,[5]; [15],39.3%
same,inhibition,[5]; [16],-14.5%
same,inhibition,[5]; [17],-18.2%
same,inhibition,[5]; [18],6.61%
same,inhibition,"[6]; BGB combo, at 5 µM",-27.9%
same,inhibition,[6]; at 0.5 µM,5.72% (inactive)
same,inhibition,"[6]; cisplatin combo, at 5 µM",-6.14%
same,inhibition,[6]; [19],-2.44%
same,inhibition,[6]; [20],15.8%
same,inhibition,"[6]; single agent, at 5 µM",4.04%
same,inhibition,"[7]; BGB IC20 combo, at 0.005 µM",3.18%
same,inhibition,"[7]; BGB IC40 combo, at 0.005 µM",-0.874%
same,inhibition,"[7]; BGB IC40 combo, at 0.05 µM",-4.91%
same,inhibition,[7]; at 0.5 µM,-11.2% (inactive)
same,inhibition,"[7]; cisplatin combo, at 0.05 µM",-10.2%
same,inhibition,"[7]; cisplatin combo, at 0.5 µM",-14.9%
same,inhibition,"[7]; cisplatin combo, at 5 µM",-15.9%
same,inhibition,[7]; [21],0.403%
same,inhibition,[8]; at 0.5 µM,-0.76% (inactive)
same,inhibition,[8]; [22],5.35%
same,inhibition,[8]; [23],11.2%
same,inhibition,[8]; [24],-3.29%
same,inhibition,[8]; [25],1.5%
same,inhibition,"[8]; single agent, at 5 µM",5%
O=S(=O)(c1cccc2cnccc12)N1CCNCC1,remaining activity,[2],125% (inactive)
same,fold change,[3]; [9],1.05 (inactive)
same,fold change,[3]; [10],0.794
same,cell count,[3]; [11],9210
same,cell count,[3]; [12],8760
same,z-score,[4],-0.56 (inactive)
NC(=NCCc1ccc(I)cc1)SCCCC1CNCN1 (configuration not stated),remaining activity,[2],98% (inactive)
same,fold change,[3]; [9],1.01 (inactive)
same,fold change,[3]; [10],0.754
same,cell count,[3]; [11],6720
same,cell count,[3]; [12],6680
same,z-score,[4],-0.645 (inactive)
